Reference: PubChem BioAssay AID430 (Sanford-Burnham Center for Chemical Genomics, 2006)
The whole screen tested about 63,000 compounds, of which about 1,100 (1.7%) were called active. Only a selection was taken, and actives are over-represented in it overall. Entries with a potency or affinity are not part of this list. Values without a mark were called inactive. Cut-off read from the data, not from the text of the source: active = cytotoxicity above about 50%; inactive = the rest.

experiment: cytotoxicity in HPDE-C7 cells, cell-based, fluorescence, HTS (AID 430); conditions: HPDE-C7 pancreatic duct cells viability, at 10 µM, active compounds read high;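 note: cells exposed to compound for 48 hours before viability readout; 0% = vehicle and 100% = reference cytotoxic drug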

SMILES | cytotoxicity
O=C(Nc1ccc2nc(-c3ccc(Br)o3)[nH]c2c1)c1ccco1 | 44.7%
COc1ccc2nc(Nc3nc(C)c(C(C)=O)s3)sc2c1 | 18.2%
COc1ccc(-n2c(Cc3cccn3C)nnc2SCC(=O)NC2CCCCC2)cc1 | -11.2%
O=C(COc1cccc2cccnc12)Nc1nccs1 | 8.2%
Cc1nc(SCC(=O)N2CCN(c3ccccc3)CC2)c2oc3ccccc3c2n1 | 48.5%
Cc1ccccc1-c1nc(CS(=O)CC(=O)NCCCN(C)c2ccccc2)c(C)o1 (stereo unspecified) | 10.9%
COc1ccccc1-c1cc(C(=O)Nc2c(F)cc(F)cc2Br)no1 | -10.6%
Cc1sc2ncn3ncnc3c2c1C | 4.8%
CC1=C(C(=O)Nc2ccccc2)C(c2ccco2)C(C#N)=C(SCC(=O)Nc2cccc(C)c2C)N1 (stereo unspecified) | 67% (active)
COCCN(CCOC)C(=O)CCn1c(=O)oc2ccccc21 | -0.2%
COC(=O)c1ccccc1NC(=O)Cn1cc2c(n1)CCC(C)C2 (stereo unspecified) | -7.1%
CCOC(=O)c1sc(NC(=O)c2cccc(S(=O)(=O)N3CCN(C)CC3)c2)cc1C | 51% (active)
O=C(c1ccc(COc2ccc(Cl)cc2)o1)N1CCN(Cc2ccc3c(c2)OCO3)CC1 | 69.1% (active)
COc1ccc(C(=O)N2CCN(S(=O)(=O)c3ccc(C)cc3C)CC2)cc1OC | 2.4%
COc1cc(C(=O)N2CCN(c3ccc(C)cc3C)CC2)cc(OC)c1OC | 53.4% (active)
CC1=CC(C)(C)Nc2ccc(C)cc21 | -10.9%
CCOC(=O)c1c(C2CCN(C(=O)OCC)CC2)nc2ccccn12 | 0%
COC(=O)c1ccc2c(=O)n(CCCN3CCOCC3)c(=S)[nH]c2c1 | 2.7%
CCOC(=O)CSc1nc(N)c(C#N)c(-c2ccc(OC)cc2)c1C#N | -6.1%
CC(=O)Oc1ccc2cc(-c3nc4ccccc4n3C)c(=O)oc2c1 | 4.2%
CCNC(=O)NC(=O)C(C)Oc1ccc(C(=O)OC)cc1 (stereo unspecified) | 2.8%
Cc1onc(-c2ccccc2)c1C(=O)Nc1ccccc1N1CCOCC1 | 4.9%
COc1ccc(-c2cc(C(=O)Nc3cc(C)n(Cc4ccc(Cl)cc4)n3)no2)cc1OC | 6.9%
COc1ccccc1Oc1ccc(S(=O)(=O)N2CCOCC2)cc1S(=O)(=O)N1CCOCC1 | -10.8%

SMILES | cytotoxicity
Clc1ccc(Cn2nnc(-c3ccc(CN4CCOCC4)cc3)n2)cc1 | -26.4%
Clc1ccccc1CSc1ncccn1 | -5.2%
O=C(Nc1ccc(F)cc1F)c1cc(-c2ccco2)on1 | -5.3%
CCCCOc1ccc(C(=O)NC)cc1 | -5.6%
COc1ccc(CCN2C(=O)c3[nH]nc(-c4ccccc4O)c3C2c2cccc(O)c2)cc1OC (stereo unspecified) | 66% (active)
C=CCn1c(N)cc(=O)nc1SCC(=O)Nc1ccccc1 | -16%
CC(Oc1ccc(Cl)cc1Cl)C(=O)Nc1ccncc1 (stereo unspecified) | -0.5%
CCOc1cc(C(=O)N2CCc3cc(OC)c(OC)cc3C2)ccc1OC(F)F | 82.5% (active)
C=CCSC1=N/C(=C\C=C\c2ccco2)C(=O)S1 | 45.9%
CN1CCN(/C=C2\SC(=S)NC2=O)CC1 | -23.4%
CCCCS(=O)CC(COc1ccc(Cl)cc1)OC(=O)c1ccccc1 (stereo unspecified) | -8.9%
CCC(NC(=O)Nc1nccs1)(C(F)(F)F)C(F)(F)F | -7%
Cc1nnc(SCCn2c(N3CCN(C)CC3)nc3c2c(=O)n(C)c(=O)n3C)s1 | -5.2%
CCOc1ccc(N2CC(C(=O)NCCc3ccc(OC)c(OC)c3)CC2=O)cc1 (stereo unspecified) | 5.7%
Nc1ccc(-c2cc(N)n(-c3ccccc3)n2)cc1 | 14.8%
C=CCn1c(SCC(=O)NC2CCCCC2)nnc1-c1sc(N)nc1C | -10%
COc1ccc(-c2oc3ncn(CCN4CCOCC4)c(=N)c3c2-c2ccc(OC)cc2)cc1 | 16%
CCCOc1c(OC)cccc1C1CC(=O)Nc2cc3c(cc21)OCCO3 (stereo unspecified) | 70.1% (active)
CSc1nsc(SCc2ccc(F)cc2)n1 | -4.1%
Cc1cc(NS(=O)(=O)c2ccc(NC(=O)c3ccoc3C)cc2)nc(C)n1 | 2.9%
CCOC(=O)c1c(C)oc2c1c(C=NCC1CCCO1)c(O)c1ccccc12 (stereo unspecified) | -16.9%
O=C(c1cc(-c2cccs2)on1)N1CCOCC1 | -1.4%
CCC(=O)Nc1nnc(-c2ccco2)o1 | -23.7%
COC(=O)Nc1ccc(S(=O)(=O)N2CCCc3ccccc32)cc1 | 56.8% (active)

SMILES | cytotoxicity
CCCn1c(=O)c(C(=O)Nc2nnc(CC)s2)c(O)c2ccccc21 | 51.2% (active)
CCOC(=O)N1CCN(CC(O)COc2ccccc2C(C)C)CC1 (stereo unspecified) | -6%
O=C(CCn1c(=O)[nH]c2ccccc2c1=O)N1CCN(c2cccc(C(F)(F)F)c2)CC1 | -11.5%
COC(=O)c1ccc(-c2ccco2)n1Cc1nc(-c2ccc(OC)c(OC)c2)oc1C | 71.6% (active)
Cc1nc(C)c(C(=O)C2=C(O)C(=O)N(CCN3CCOCC3)C2c2cccnc2)s1 (stereo unspecified) | -12.6%
Cc1ccc(OC(=O)CCC(=O)N2CCc3ccccc32)cc1 | 4%
Cc1cc(C)c(C#N)c(SCS(=O)Cc2ccc(Cl)cc2)n1 (stereo unspecified) | 50.3% (active)
CCCN1Cc2cccc(C(N)=O)c2C1=O | -14.7%
O=C(COC(=O)c1n[nH]c2ccccc12)NC(=O)NCc1ccco1 | -1.6%
N#Cc1cc2sc3nnc(-c4ccncc4)n3c2cc1C#N | -14.9%
COc1ccc(-n2nc3c(c2NC(=O)c2cc4ccccc4oc2=O)CS(=O)(=O)C3)cc1 | -14.8%
Cc1ccc(C(=O)CSC2=C(C#N)C(c3ccco3)C3=C(CCCC3=O)N2)cc1 (stereo unspecified) | 76.5% (active)
Cc1ccc(-c2cc(-c3cccc(F)c3)n[nH]2)c(O)c1 | 2.1%
Cc1ccc(-c2csc3ncnc(-n4nc(C)cc4N)c23)cc1 | 0.5%
O=C(NCc1cccnc1)C1CC(=O)N(c2ccc(Cl)cc2)C1 (stereo unspecified) | -7%
CC1CN(C2CCCCC2)c2nc3c(c(=O)[nH]c(=O)n3C)n2C1 (stereo unspecified) | -2%
C/C=C/c1ccc(OC)c(OC(C)=O)c1 | -5.1%
OCCN1CCN(C(=S)c2ccc(Cl)cc2)CC1 | -26%
CCSC1=C(C#N)C2(CCCCC2)C(C#N)=C(N)N1 | -4.6%
O=C(C1CCN(S(=O)(=O)c2cccc3cccnc23)CC1)N1CCCC1 | -7.2%
O=C(Nc1nc2c(s1)CCc1ccccc1-2)c1ccco1 | 15.6%
COCCNc1oc(-c2ccccc2Cl)nc1C#N | -6%
Cc1cc(NC(=O)CSc2nnc(-c3ccco3)n2Cc2ccco2)no1 | -9.5%
